NS1 inh – qHTS Assay for Inhibitors of Influenza NS1 Protein Function. Potency, µM (highest dose often 46.1 µM), for inactives: at the top dose activity, positive = more growth. 0.4% of 270,000 active. AID 2326, 2010; further: potency means the concentration at half of the fitted maximal effect; actives are rising curves; nearly all actives have a fitted effect of over 50% in size
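Read-out: OD600 growth recovery of NS1-expressing budding yeast. Cells grown overnight at 30C in -URA glucose medium, washed, resuspended and diluted 1:100 in 2% galactose assay medium, pH 6.0. Same strain lacking NS1 served as positive control.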
TbPYK inhibitor – qHTS of Trypanosoma Brucei Inhibitors; pyruvate kinase (Trypanosoma brucei), Q57TT1; TbPYK enzyme, Kinase-Glo Plus ATP luminescence, 45 min; 0.12% of 410,000 active; Potency, µM (doses to about 76.8 µM), for inactives: at the highest dose activity, negative = inhibition, actives largely listed as inhibitors; active means well fitted curve in the direction sought with a large enough effect; inconclusive means small, poorly fitted or top-dose-only effect, or another doubt; inactive means no such curve, though single readings can be large; an effect the other way counts as inactive or inconclusive; further: potency means the concentration at half of the fitted maximal effect; on the % scale 0 is the no-effect control and ±100 the full control effect; nearly all actives have a fitted effect of over 50% in size
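Luminescence from Kinase-Glo Plus, added after a 45-minute room-temperature reaction, served as the end-point read-out. The enzyme and substrate were preincubated with compound before ADP (130 uM final) initiated turnover. Concentration-effect curves came from normalized qHTS data.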
Cycloheximide cs – Cycloheximide Counterscreen for Small Molecule Inhibitors of Shiga Toxin. cell reporter, cycloheximide protein synthesis inhibition counterscreen. max response, %. 12% of 300,000 active. AID 2314, 2010; in the data active means max response mostly above about 13%, no sharp cut-off; inactive means mostly below about 14%; further: read at 38.3 µM for the half of the compounds with a filed dose; 0% is about no effect
LmPK inh – qHTS Assay for Inhibitors of Leishmania Mexicana Pyruvate Kinase (LmPK); Q27686; purified LmPK, Kinase-Glo ATP luminescence, 1 h; Potency, µM (doses to about 57.5 µM), inactives show at the top dose activity change, negative = inhibition, usual class: inhibitors; 0.37% of 290,000 active; active means well fitted curve in the direction sought with a large enough effect; inconclusive means small, poorly fitted or top-dose-only effect, or another doubt; inactive means no such curve, though single readings can be large; an effect the other way counts as inactive or inconclusive; further: potency means the concentration at half of the fitted maximal effect; on the % scale 0 is the no-effect control and ±100 the full control effect
Target sequence (Q27686 whole entry, looked up): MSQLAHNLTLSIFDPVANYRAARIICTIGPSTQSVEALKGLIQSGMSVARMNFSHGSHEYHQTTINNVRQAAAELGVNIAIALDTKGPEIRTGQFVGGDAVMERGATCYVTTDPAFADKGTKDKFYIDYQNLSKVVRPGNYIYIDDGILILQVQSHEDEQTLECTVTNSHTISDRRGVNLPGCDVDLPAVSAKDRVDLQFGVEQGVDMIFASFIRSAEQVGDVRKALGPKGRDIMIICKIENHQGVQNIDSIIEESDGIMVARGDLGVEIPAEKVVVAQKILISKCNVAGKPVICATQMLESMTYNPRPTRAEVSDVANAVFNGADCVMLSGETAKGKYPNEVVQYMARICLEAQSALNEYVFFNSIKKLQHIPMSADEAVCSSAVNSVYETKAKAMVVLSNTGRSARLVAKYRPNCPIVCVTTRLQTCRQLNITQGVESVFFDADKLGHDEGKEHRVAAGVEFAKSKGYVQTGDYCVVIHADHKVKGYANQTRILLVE
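Purified LmPK (0.1 nM) converted ADP (0.1 mM) to ATP with PEP (0.5 mM) in imidazole buffer pH 7.2 with KCl and MgCl2, 1 h at room temperature. ATP was read by Kinase-Glo luminescence; data normalized to uninhibited and no-enzyme controls.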
Shiga toxin inh – A qHTS for Small Molecule Inhibitors of Shiga Toxin; Vero cells, Shiga toxin protein synthesis inhibition reporter; inhibition, % at 38.7 µM; 9.2% of 290,000 active; in the data active means inhibition mostly above about 28%, no sharp cut-off; inactive means mostly below about 43%; further: 0% is about no effect
SARS PLpro yeast – qHTS of Yeast-based Assay for SARS-CoV PLP; S. cerevisiae expressing SARS-CoV PLpro, growth rescue; Potency, µM (titrated, usually from 32.9 µM), for inactives: top-dose activity, positive = growth rescue, hits mostly activators; 0.19% of 330,000 active; AID 485353, 2010; further: potency means the concentration at half of the fitted maximal effect; 0% is about no effect; nearly all actives have a fitted effect of over 55% in size
Numbers without * were called inactive; u = inconclusive; x = not tested or not shown; + = active, no number; [ ] = dose if it differs, or a comment. The sample as a whole holds a higher share of hits than the screen did. Unless noted, the call rests on the fitted dose curve.

SMILES	NS1 inh	TbPYK inhibitor	Cycloheximide cs	LmPK inh	Shiga toxin inh	SARS PLpro yeast
COc1cccc(/C=N/Nc2nc(C)cc(=O)[nH]2)c1OC	4%	-21%	21*	0%	45*	-2%
CCOC(=O)C1(Cc2cccc(Cl)c2)CCCN(C2CCN(C(C)=O)CC2)C1 (centres undefined)	-4%	0%	-1	3%	16	2%
O=C(CC(c1ccccc1)c1cc(Br)ccc1O)NCC1(c2ccccc2)CCCC1 (centres undefined)	x	-1%	x	x	x	x
Nc1[nH]c(N=NC(=O)c2ccc(Cl)cc2)c2ccccc12	3%	-2%	32*	0%	95*	-19%
O=C(Nc1cccc([N+](=O)[O-])c1)c1cc2ccccc2cc1O	-22%	6%	49*	6%	108*	-6%
CCOc1ccccc1NC(=O)CSc1nncc2ccccc12	-36%	5%	2	1%	-4	0%
CCOC(=O)c1c(CS(=O)(=O)c2ccccc2)n(C)c2cc(Br)c(O)c(CN(C)C)c12	20%	-12%	-8	9%	-3	0%
CCOC(=O)c1[nH]c(C)c(C(=O)NC)c1C	4%	-5%	-4	0%	-3	-7%
CCCCSc1nnc(-c2ccccc2N)c(=O)[nH]1	-51%	-1%	28*	0%	77*	-35%
COCCOC(=O)c1c(C)oc2ccc(OS(C)(=O)=O)cc12	-1%	1%	21*	-1%	18	1%
Cc1ccccc1CSCC(=O)NC1CCCC1	0%	-11%	18	-1%	5	-3%
COc1ccc(N2CC(NC(=O)/C=C\c3ccccc3)CC2=O)cc1OC (centres undefined)	x	3%	x	x	x	x
Nc1ccc(N=Nc2ccccc2)c(N)n1	-11%	1%	52*	-2%	73*	-5%
O=C(OCc1nnc(-c2ccccc2)o1)c1cc2ccccc2cc1O	-6%	1%	12	0%	31	-1%
CCOC(=O)NC(=S)Nc1ccc(C(C)(C)C)cc1Br	2%	-3%	22*	2%	25	-5%
CC(=O)NC12CC3CC(C1)CC(C(=O)OCC(=O)c1ccc4c(c1)OCCO4)(C3)C2	-19%	-13%	45*	1%	80*	3%
Cc1cc(C)c2c(n1)SCCN2C(=O)Nc1ccc(C(=O)Nc2ccc(C(C)C)cc2)cc1	x	4%[15.4 µM]	x	x	x	x
COc1ccccc1C1NC(=O)NC(C)=C1C(=O)OC1CCCC(C)C1 (centres undefined)	u	2%	-1	0%	-12	-5%
Cc1nc2cc(-c3ccccc3)nn2c(C)c1CCC(=O)NCc1ccco1	-5%	0%	39*	4%	68*	13%
COc1cc(/C=N/NC(=S)NCCN2CCOCC2)cc(OC)c1O	3%	-5%	19*	-1%	77*	5%
COc1ccc(Nc2nc(Nc3ccc(OC)cc3OC)nc(N3CCOCC3)n2)c(OC)c1	x	2%	x	x	x	x
O=C(O)Cc1sc(NCCc2ccccc2)nc1-c1ccc(F)cc1	10%	-3%	9	1%	34	-10%
Cc1cc(C)c(Cn2cnc(-c3ccc([N+](=O)[O-])cc3)c2)c(C)c1	-3%	-8%	-1	10%	12	5%
Cc1c(/C=N\NC(=O)C2COc3ccccc3O2)c2ccccc2n1C (centres undefined)	-38%	-11%	-1	6%	-10	-32%
COc1cccc2sc(NC(=O)c3ccc(Br)s3)nc12	-3%	4%	32*	2%	72	-6%
SMILES	NS1 inh	TbPYK inhibitor	Cycloheximide cs	LmPK inh	Shiga toxin inh	SARS PLpro yeast
O=C(Cn1nnc(-c2ccc(N3CCOCC3)cc2)n1)N1CCOCC1	1%	-3%	34*	-5%	34*	0%
Cc1cccc(NC(=O)Cn2nnc(C(=O)NCc3cccs3)c2N)c1	x	-1%	x	x	x	x
O=C(Nc1ccc(Cl)cc1Cl)c1ccc(-c2ccccc2)cc1	6%	0%	-3	-3%	9	8%
CCCNC(=O)CCCN1C(=O)CCn2nc(-c3cccn3C)cc21	x	-2%	x	x	x	x
CC(NC(=O)c1cc2ccccc2oc1=O)c1ccccc1 (centres undefined)	-24%	1%	20*	-3%	47*	-11%
CCOC(=O)c1c(C)[nH]c(C(=O)OC(C)C(=O)NC2CCCCC2C)c1C (centres undefined)	x	-6%	x	x	x	-6%
Cc1ccc(/C=C/C(=O)Nc2cccnc2)o1	16%	28µM*	10	-15%	13	-8%
O=C(Nc1cccc(-c2csc(Nc3cccc(C(F)(F)F)c3)n2)c1)c1ccccc1	24%	0%	-1	-3%	8	-10%
COCCNC(=O)C1(C)CCN(C(=O)c2cccnc2Oc2ccccc2)C1 (centres undefined)	x	1%	x	x	x	x
CC(C)C(=O)NN(C(=O)C(C)C)c1nc2ccccc2s1	-1%	-30%	-1	-1%	16	-1%
Cc1ccccc1OCC(=O)Nc1ccc2nc(SCc3ccccc3)sc2c1	x	3%	x	x	x	x
COc1ccc(NC(=O)C2CCN(C(=O)c3cccs3)CC2)cc1OC	11%	-6%	-3	4%	-17	8%
CC(C)C[C@@H](CO)N1CCN(Cc2ccc(Br)cc2)CCC1=O	2%	-11%	1	-1%	-8	3%
CCOC(=O)Cc1csc(NC(=O)c2ccco2)n1	8%	-5%	50*	-7%	50*	-6%
O=C(Nc1ccccc1)[C@@H]1CC=C[C@@H]2CCN(C3CCCCC3)C(=O)[C@@H]21	x	-8%	x	x	x	x
CC(C)C[C@H]1CNC(=S)N1C[C@H]1CCCN1C[C@H](CC(C)C)N1C[C@H](Cc2ccc(O)cc2)N(CC2CCCCCC2)C1=S	x	-7%	x	x	x	x
S=c1cnc2ccccc2[nH]1	7%	u	30*	3%	70	-1%
O=C(Nc1nc(-c2ccccc2)ns1)c1ccc(Cl)cc1	x	0%	x	x	x	x
COCCn1c(C)cc(C(=O)COC(=O)c2n[nH]c3ccccc23)c1C	-18%	-6%	11*	u	31	u
Cc1nn(-c2ccccc2)c(N2CCCC2)c1/C=C1\N=C(c2ccc(F)cc2)OC1=O	28%	-11%	-3	7%	-4	-11%
COc1ccc(Nc2ncnc3sc(C)cc23)c(OC)c1	-22%	4%	23*	-1%	48*	-7%
CC(C)c1ccc(C(=O)NC2=NCCS2)cc1	8%	2%	53*	-3%	63*	-6%
O=C(c1ccccc1)c1nn(-c2ccccc2)c(=O)cc1C(F)(F)F	-1%	-9%	17*	0%	27	2%
O=C(Nc1ccc([N+](=O)[O-])cc1)c1ccccc1	7%	1%	47*	-1%	73*	-2%
Cc1ccc(C2=NN(CCC(=O)NCCc3cccc(C)c3)C(=O)CC2)cc1	x	-11%	x	x	x	x
CCCCC(=O)N1CCN(c2nc3ccc(Br)cc3s2)CC1	-21%	1%	26*	-6%	45*	-13%
COc1ccc(C2NN=C(c3c[nH]c4ccccc34)C2O)cc1 (centres undefined)	12%	-20%	36*	-7%	38*	-1%
